From PubChem BioAssay (NCATS) come the findings set out here.

Inconclusive results are not listed. Active and inactive are the calls of the source. Unless noted, calls come from the whole dose curve.

Experiment [1] deals with Bile acid receptor (Homo sapiens) (UniProt Q96RI1). Kind of experiment: qHTS assay for small molecule antagonists of farnesoid X receptor signaling (AID 588526). Note: % is set by controls: 0 for no effect and ±100 for the full control effect. Put shortly: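 Beta-lactamase reporter antagonist mode: HEK293T FXR-UAS-bla cells, titrated compound, CDCA stimulation, 16 h 37 C, CCF4 dye 2 h RT. Data normalized to CDCA 50 uM and DMSO; Hill-fit IC50.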
Chain of Bile acid receptor (Homo sapiens) (Q96RI1 whole entry, looked up): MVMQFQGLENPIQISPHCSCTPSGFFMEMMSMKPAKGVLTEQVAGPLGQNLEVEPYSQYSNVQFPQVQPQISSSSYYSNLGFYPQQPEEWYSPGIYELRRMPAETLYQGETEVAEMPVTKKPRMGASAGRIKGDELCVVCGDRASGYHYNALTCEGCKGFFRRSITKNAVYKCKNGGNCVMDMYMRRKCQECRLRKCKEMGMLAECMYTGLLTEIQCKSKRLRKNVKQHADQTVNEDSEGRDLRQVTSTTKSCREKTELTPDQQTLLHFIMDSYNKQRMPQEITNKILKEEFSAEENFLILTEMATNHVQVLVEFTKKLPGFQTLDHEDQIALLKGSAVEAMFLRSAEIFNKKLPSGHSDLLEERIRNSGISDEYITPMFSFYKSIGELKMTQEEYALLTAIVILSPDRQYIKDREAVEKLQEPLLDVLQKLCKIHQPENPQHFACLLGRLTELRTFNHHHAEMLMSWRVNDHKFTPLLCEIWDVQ
On the technique in general: In qHTS, concentration-response curves come from the screen itself.

The target is the same in experiment [2]. Kind of experiment: qHTS assay for small molecule agonists of farnesoid X receptor signaling (AID 588527).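 Note: series mostly up to about 77 µM; 0% = vehicle basal and 100% = reference agonist.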 The settings on record: HEK293T FXR-UAS-bla, beta-lactamase ratio, 16 h; activation: stronger effect = higher value. Put shortly:
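Read-out: beta-lactamase reporter fluorescence with CCF4 substrate in GeneBLAzer FXR-UAS-bla HEK293T cells, after 16 h compound exposure at 37 C. Response scaled between DMSO basal (0%) and chenodeoxycholic acid at 100 uM (100%).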

Experiment [3] addresses Retinoic acid receptor RXR-alpha (Homo sapiens) (UniProt P19793). The experiment is described as follows: qHTS assay for small molecule agonists of retinoid X receptor alpha signaling (AID 588544).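 Note: 0% = DMSO basal wells and 100% = reference agonist.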
The target of experiment [4] is Thyroid hormone receptor beta (Homo sapiens) (UniProt P10828). Kind of experiment: qHTS assay for small molecule agonists of thyroid hormone receptor beta signaling (AID 588545).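 Note: 0% = DMSO only and 100% = 10 nM T3.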 Put shortly:
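Beta-lactamase reporter activity under TR response element control is measured in HEK 293 cells after 18 hrs compound exposure. Signal is ratiometric CCF4 fluorescence, 460/530 nm.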

Experiment [5] has the same target. The experiment is described as follows: qHTS assay for small molecule antagonists of thyroid hormone receptor beta signaling (AID 588547; active = well fitted inhibition curve with a large enough effect in the signal ratio, with a control signal flat, not every such curve was filed as active; the % refers to the signal ratio;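 note: cells stimulated with 0.4 nM T3 agonist during compound exposure; series mostly up to about 77 µM; % is set by controls: 0 for no effect and ±100 for the full control effect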). The settings on record: TR-UAS-bla HEK293, beta-lactamase ratio, antagonist mode, 18 h. An outline of the steps: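 Inhibition of T3-driven (0.4nM final) beta-lactamase reporter activity was measured over 0.59 nM to 92 uM compound after 18 h at 37 C. The cells were GripTite HEK293 TR-UAS-bla in charcoal/dextran-stripped serum, with CCF4 ratio read-out and IC50 from Hill fits.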

Experiment [6] in a line: qHTS assay for small molecule activators of the p53 signaling pathway (AID 651743; active = well fitted activation curve with a large enough effect in the signal ratio, not every such curve was filed as active; the % refers to the signal ratio; note: series mostly up to about 92 µM; % of control where 0% means no effect). Particulars: HCT-116 p53RE-bla, beta-lactamase FRET ratio, 16 h; activation: stronger effect = higher value. An outline of the steps: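 Read-out is fluorescence intensity from the LiveBLAzer B/G FRET substrate, added for 2 hours at room temperature after HCT-116 p53RE-bla cells had been incubated with compounds for 16 hours at 37 C.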

The nature of experiment [7]: qHTS assay for small molecule activators of the nuclear factor-kappa B (NF-kB) signaling pathway (AID 651749; active = well fitted activation curve with a large enough effect in the signal ratio; the % refers to the signal ratio; note: series mostly up to about 77 µM; % of control where 0% means no effect). The settings on record: NF-kB-bla ME-180 cells, beta-lactamase FRET ratio, 16 h; activation: stronger effect = higher value. An outline of the steps: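 Readout: beta-lactamase reporter driven by an NF-kB response element, detected fluorescently as loss of FRET. Cells were the ME-180 line, treated 16 hr at 37C with pin-transferred compound.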

Experiment [8] can be described thus: qHTS assay for environmental chemicals that activate the Aryl hydrocarbon Receptor (AhR) signaling pathway (AID 651777; active = well fitted curve in the direction sought with a large enough effect; an effect the other way counts as inactive or inconclusive; note: % of control where 0% means no effect; nearly all actives have a fitted effect of over 15% in size). Particulars: 1A2-DRE human hepatoma cells, luciferase, 24 h; activation: stronger effect = higher value. An outline of the steps: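 Human hepatoma 1A2-DRE cells, stably carrying a dioxin response element and CYP1A2 promoter driving luciferase, were exposed to compounds for 24 hr at 37 C and 5% CO2. Luciferase signal was then read after 30 min One-Glo at room temperature.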

Experiment [9] concerns the target Peroxisome proliferator-activated receptor alpha (Homo sapiens) (UniProt Q07869). Kind of experiment: qHTS assay for small molecule agonists of the peroxisome proliferator-activated receptor alpha (PPARalpha) signaling pathway (AID 651778; active = well fitted curve in the direction sought with a large enough effect; an effect the other way counts as inactive or inconclusive; note: % of control where 0% means no effect). Particulars: PathHunter PPARalpha complementation, chemiluminescence, 6 h; max response: stronger effect = higher value. Put shortly:
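Chemiluminescence from complemented enzyme reported PPARalpha activation in cells after 6 hr of compound treatment at 37 C. The detection reagent was incubated for 60 min at room temperature, and compounds were scored as agonists.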

Experiment [10] can be described thus: qHTS assay for small molecule agonists of the antioxidant response element (ARE) signaling pathway measured by Nrf2-dependant transcriptional activity (AID 720636; active = well fitted curve in the direction sought with a large enough effect in the repeat runs; an effect the other way counts as inactive or inconclusive; note: % of control where 0% means no effect). An outline of the steps: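 ARE-luc HepG2 cells carrying an Nrf2-responsive luciferase reporter were plated in medium with 1% dialyzed FBS, left 6 hr at 37 C to attach, then exposed to compound for 16 hr. Luciferase luminescence was read after ONE-Glo addition.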

Experiment [11] in a line: qHTS assay for small molecule agonists of the antioxidant response element (ARE) signaling pathway measured by Nrf2-dependant transcriptional activity - cell viability counter screen (AID 720653; active = well fitted curve in the direction sought with a large enough effect in the repeat runs; an effect the other way counts as inactive or inconclusive; note: % is set by controls: 0 for no effect and ±100 for the full control effect). The settings on record: ARE-bla HepG2 viability, CellTiter-Glo ATP luminescence, 16 h; max response: stronger effect = lower value. Put shortly:
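Cytotoxicity counter screen: intracellular ATP quantified by CellTiter-Glo luminescence in the same ARE-bla HepG2 plates, after 16 h compound exposure and a 2 h beta-lactamase substrate step.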

Experiment [12] is described as follows: qHTS assay for cell viability of HEK293 cells (AID 743288; active = well fitted curve in the direction sought with a large enough effect; an effect the other way counts as inactive or inconclusive; note: % is set by controls: 0 for no effect and ±100 for the full control effect; nearly all actives have a fitted effect of over 50% in size). The settings on record: ATP luminescence (CellTiter-Glo), 18 h; max response: stronger effect = lower value. An outline of the steps:
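Environmental chemicals tested in qHTS format against parental HEK293 cells; 18 h treatment, 37 C; read-out ATP luminescence (CellTiter-Glo), 30 min RT development.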

The target of experiment [13] is Glucocorticoid receptor (Homo sapiens) (UniProt P04150). The experiment is described as follows: qHTS assay for small molecule agonists of glucocorticoid receptor signaling (AID 588532; active = well fitted curve in the direction sought with a large enough effect in the signal ratio, with a control signal flat; the % refers to the signal ratio;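 note: 100% = dexamethasone at 0.1 µM and 0% = DMSO only wells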). The settings on record: HeLa MMTV-bla, beta-lactamase ratio, agonist, 18 h; activation: stronger effect = higher value, percent of dexamethasone control, DMSO zero. Put shortly:
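Quantitative HTS using CellSensor MMTV-bla HeLa cells in charcoal/dextran-treated serum; compounds tested up to 92 uM. After 18 h at 37 C, CCF4 dye reported reporter induction.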

The target of experiment [14] is Peroxisome proliferator-activated receptor delta (Homo sapiens) (UniProt Q03181). Kind of experiment: qHTS assay for small molecule agonists of peroxisome proliferator-activated receptor delta signaling (AID 588534).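 Note: 0% = DMSO basal wells and 100% = positive control agonist at 10 µM.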 An outline of the steps: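 Cells carrying a PPAR-delta beta-lactamase reporter were treated with compounds for 18 h at 37 °C in agonist mode. CCF4 fluorescence was read after 2 h; EC50 and efficacy from Hill fits.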
Chain of Peroxisome proliferator-activated receptor delta (Homo sapiens) (Q03181 whole entry, looked up): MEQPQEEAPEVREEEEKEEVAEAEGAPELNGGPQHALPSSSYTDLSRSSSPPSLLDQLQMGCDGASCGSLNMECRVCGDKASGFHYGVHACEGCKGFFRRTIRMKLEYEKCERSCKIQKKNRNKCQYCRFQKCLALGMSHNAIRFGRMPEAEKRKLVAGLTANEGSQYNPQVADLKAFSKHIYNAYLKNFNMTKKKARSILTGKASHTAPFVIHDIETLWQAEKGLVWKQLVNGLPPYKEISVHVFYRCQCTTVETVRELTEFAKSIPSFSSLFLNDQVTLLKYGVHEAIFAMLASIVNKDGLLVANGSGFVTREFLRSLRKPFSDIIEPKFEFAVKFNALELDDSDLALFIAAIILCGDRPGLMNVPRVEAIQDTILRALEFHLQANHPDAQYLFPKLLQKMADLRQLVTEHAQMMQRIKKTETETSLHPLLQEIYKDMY

Experiment [15] is described as follows: qHTS assay for small molecule antagonists of peroxisome proliferator-activated receptor delta signaling (AID 588535).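 Note: cells co-treated with a PPAR-delta agonist as stimulator during compound exposure.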 Particulars: HEK293T PPARd-UAS-bla, beta-lactamase FRET ratio, 18 h; 460 nm channel. Put shortly: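 HEK293T PPAR-delta-UAS-bla cells, 4000/well, 2% charcoal/dextran FBS; 5 h 37 C; cpd titration; 18 h 37 C; CCF4 2 h RT; FI 460/530 nm; Hill fit → IC50, efficacy.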

Experiment [16] has as its target Vitamin D3 receptor (Homo sapiens) (UniProt P11473). Kind of experiment: qHTS assay for small molecule antagonists of vitamin D receptor signaling (AID 588541).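 Note: receptor activated by calcitriol during compound treatment; series mostly up to about 77 µM; % is set by controls: 0 for no effect and ±100 for the full control effect.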 An outline of the steps: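 Antagonist-mode beta-lactamase reporter assay: HEK293T VDR-UAS-bla cells were exposed to titrated compound alongside 1-alpha,25-dihydroxyvitamin D3 at 3 nM final for 16 h. Values were normalized to the 50 nM agonist control and DMSO basal, with IC50 and efficacy from Hill equation fits.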

For experiment [17] the target is unchanged. The experiment is described as follows: qHTS assay for small molecule agonists of vitamin D receptor signaling (AID 588543).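 Note: 0% = DMSO basal and 100% = reference agonist control.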 Put shortly:
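β-lactamase reporter, VDR-UAS-bla HEK293T, agonist mode. Cells plated 5 h at 37 °C, compound titration 16 h at 37 °C, CCF4 dye 2 h RT, ratio 460/530 nm. Hill fit → EC50, efficacy vs 50 nM 1α,25-(OH)2D3.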

Experiment [18] is described as follows: qHTS assay for small molecule antagonists of retinoid X receptor alpha signaling (AID 588546; active = well fitted inhibition curve with a large enough effect in the signal ratio, with a control signal flat, not every such curve was filed as active; the % refers to the signal ratio). The settings on record: HEK293T RXRa-UAS-bla, beta-lactamase ratio, antagonist mode; measured here: W530 green channel, cytotoxicity proxy. Put shortly: (§1)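 Beta-lactamase reporter inhibition, read as CCF4 fluorescence ratio (ex 405, em 460/530 nm) after 2 h at RT. HEK293T UAS-bla cells, 2500/well, were stimulated with 9-cis-RA at 500 or 100 nM final alongside test compound for 18 h at 37 C.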

Experiment [19] is described as follows: qHTS assay for cell viability of the p53RE-bla HCT-116 cell line (AID 743292; active = well fitted curve in the direction sought with a large enough effect; an effect the other way counts as inactive or inconclusive; note: % is set by controls: 0 for no effect and ±100 for the full control effect; nearly all actives have a fitted effect of over 55% in size). Put shortly: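 CellSensor p53RE-bla HCT-116 cells, 4,000/well, preincubated 5 h at 37 C, then exposed to compounds in DMSO for 16 h at 37 C. Viability read as CellTiter-Glo luminescence (intracellular ATP) after 30 min at room temperature.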
Experiment [20] has as its target Retinoic acid receptor RXR-alpha (Homo sapiens) (UniProt P19793). The experiment is described as follows: qHTS assay for small molecule antagonists of retinoid X receptor alpha signaling (AID 588546). Particulars: HEK293T RXRa-UAS-bla, beta-lactamase ratio, antagonist mode. An outline of the steps:
as §1

Chain of Thyroid hormone receptor beta (Homo sapiens) (P10828 whole entry, looked up): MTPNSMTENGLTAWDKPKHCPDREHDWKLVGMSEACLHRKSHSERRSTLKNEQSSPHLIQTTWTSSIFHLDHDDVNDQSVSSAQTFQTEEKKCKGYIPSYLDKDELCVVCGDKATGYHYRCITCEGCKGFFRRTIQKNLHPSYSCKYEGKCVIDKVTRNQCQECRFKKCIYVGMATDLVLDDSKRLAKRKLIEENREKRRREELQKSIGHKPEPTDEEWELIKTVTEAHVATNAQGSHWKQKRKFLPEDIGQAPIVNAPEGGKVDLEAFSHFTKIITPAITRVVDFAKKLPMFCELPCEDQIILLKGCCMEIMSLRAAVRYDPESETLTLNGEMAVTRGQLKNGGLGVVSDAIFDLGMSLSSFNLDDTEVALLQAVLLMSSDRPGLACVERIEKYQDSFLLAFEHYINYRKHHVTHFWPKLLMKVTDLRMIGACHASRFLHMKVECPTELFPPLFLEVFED
Chain of Peroxisome proliferator-activated receptor alpha (Homo sapiens) (Q07869 whole entry, looked up): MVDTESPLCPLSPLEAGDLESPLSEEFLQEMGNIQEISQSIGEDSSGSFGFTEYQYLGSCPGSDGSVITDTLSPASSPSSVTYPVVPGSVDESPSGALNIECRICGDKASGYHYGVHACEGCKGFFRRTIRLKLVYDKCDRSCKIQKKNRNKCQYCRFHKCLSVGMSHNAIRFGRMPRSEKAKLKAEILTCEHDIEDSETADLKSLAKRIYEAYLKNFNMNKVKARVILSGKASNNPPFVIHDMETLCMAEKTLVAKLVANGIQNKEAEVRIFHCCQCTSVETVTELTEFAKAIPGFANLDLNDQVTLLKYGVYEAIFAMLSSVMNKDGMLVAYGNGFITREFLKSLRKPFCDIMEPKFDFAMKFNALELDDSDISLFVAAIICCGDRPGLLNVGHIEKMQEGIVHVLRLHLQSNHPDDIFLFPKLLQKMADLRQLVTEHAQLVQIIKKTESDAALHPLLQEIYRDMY
Chain of Glucocorticoid receptor (Homo sapiens) (P04150 whole entry, looked up): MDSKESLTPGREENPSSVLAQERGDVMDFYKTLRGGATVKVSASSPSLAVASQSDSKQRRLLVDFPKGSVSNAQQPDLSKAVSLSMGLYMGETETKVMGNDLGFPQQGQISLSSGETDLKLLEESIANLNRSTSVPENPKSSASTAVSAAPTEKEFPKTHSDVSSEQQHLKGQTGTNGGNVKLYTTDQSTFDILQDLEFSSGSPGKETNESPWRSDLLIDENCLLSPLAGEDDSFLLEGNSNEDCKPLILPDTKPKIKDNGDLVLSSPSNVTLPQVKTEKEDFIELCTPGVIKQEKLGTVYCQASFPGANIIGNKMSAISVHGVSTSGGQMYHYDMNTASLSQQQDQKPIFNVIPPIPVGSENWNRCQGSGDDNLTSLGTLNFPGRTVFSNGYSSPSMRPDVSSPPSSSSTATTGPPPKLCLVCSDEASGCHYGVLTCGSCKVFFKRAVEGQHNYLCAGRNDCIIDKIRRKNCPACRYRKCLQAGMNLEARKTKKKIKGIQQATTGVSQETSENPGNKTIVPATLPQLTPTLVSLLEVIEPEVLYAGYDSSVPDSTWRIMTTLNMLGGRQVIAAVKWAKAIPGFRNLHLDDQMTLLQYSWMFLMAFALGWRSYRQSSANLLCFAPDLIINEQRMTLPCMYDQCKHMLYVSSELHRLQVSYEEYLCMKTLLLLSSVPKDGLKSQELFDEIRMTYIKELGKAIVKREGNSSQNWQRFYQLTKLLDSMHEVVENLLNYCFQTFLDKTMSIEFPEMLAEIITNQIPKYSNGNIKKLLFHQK
Chain of Retinoic acid receptor RXR-alpha (Homo sapiens) (P19793 whole entry, looked up): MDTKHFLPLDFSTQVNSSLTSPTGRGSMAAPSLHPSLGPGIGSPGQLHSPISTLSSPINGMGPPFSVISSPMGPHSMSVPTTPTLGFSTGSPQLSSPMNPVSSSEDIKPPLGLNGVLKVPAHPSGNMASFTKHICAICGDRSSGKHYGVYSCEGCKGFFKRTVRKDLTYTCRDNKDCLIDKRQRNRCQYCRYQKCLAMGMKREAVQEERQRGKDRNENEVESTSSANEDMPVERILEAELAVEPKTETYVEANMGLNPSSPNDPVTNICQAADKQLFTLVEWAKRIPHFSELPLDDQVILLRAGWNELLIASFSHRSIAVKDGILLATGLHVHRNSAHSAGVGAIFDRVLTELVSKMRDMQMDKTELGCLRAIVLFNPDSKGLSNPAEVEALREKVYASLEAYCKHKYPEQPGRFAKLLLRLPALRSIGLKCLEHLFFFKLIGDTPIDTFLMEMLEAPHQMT
Chain of Vitamin D3 receptor (Homo sapiens) (P11473 whole entry, looked up): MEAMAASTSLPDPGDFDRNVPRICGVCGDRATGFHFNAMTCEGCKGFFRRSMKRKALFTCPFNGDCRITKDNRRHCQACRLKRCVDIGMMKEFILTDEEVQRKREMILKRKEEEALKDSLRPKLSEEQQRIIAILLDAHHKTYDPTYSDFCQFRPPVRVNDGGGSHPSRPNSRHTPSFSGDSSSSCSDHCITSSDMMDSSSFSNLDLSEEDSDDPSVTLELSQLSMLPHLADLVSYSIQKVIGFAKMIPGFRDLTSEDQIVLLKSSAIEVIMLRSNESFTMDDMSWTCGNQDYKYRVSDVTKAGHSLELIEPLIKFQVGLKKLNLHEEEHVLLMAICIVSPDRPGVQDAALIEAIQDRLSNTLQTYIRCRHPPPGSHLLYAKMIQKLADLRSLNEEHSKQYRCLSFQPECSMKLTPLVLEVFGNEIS

Turning to `CCC(C)(c1ccc(O)cc1)c1ccc(O)cc1`, the Potency entry in [1], in experiment [3], in [4] and in [10] was “inactive” each time. The activation is 1.29% (inactive) in experiment [2], -1.26% (inactive) in [6], -1.76% (inactive) in experiment [7] and -1.12% (inactive) in experiment [8]. The activity change % (negative = inhibition) in [5] is 5.47% (inactive). Moreover, the max response is -1.57% (inactive) in experiment [9], -14.2% (inactive) in experiment [11] and -0.148% (inactive) in [12].
As for `O=C(O)c1c(Cl)ccc2cc(Cl)cnc12`, the Potency entry in experiment [1], in [16], in [3], in experiment [4], in experiment [10] and in [19] was “inactive” throughout. For the same molecule, the activation was 3.46% (inactive) in experiment [13], -0.182% (inactive) in experiment [7] and 2.06% (inactive) in experiment [8]. Moreover, the call in experiment [14] and in experiment [17] was inactive. For the same molecule, the max response in experiment [15] is 71.4%; in experiment [18] it was 3.11%; in [9] it was -2.09% (inactive); in [11] it was -9.56% (inactive); in experiment [12], -11.4% (inactive).
`CCC(CC)Nc1c([N+](=O)[O-])cc(C)c(C)c1[N+](=O)[O-]`: the Potency result in experiment [1], in experiment [16], in experiment [3], in experiment [4] and in experiment [10] was “inactive” throughout. Also, the figures for the activation in [13], in [6] and in experiment [7] were -2.05% (inactive), -0.326% (inactive) and -1.58% (inactive), respectively. Moreover, the molecule was called inactive in experiment [14] and in [17]. Moreover, the max response in experiment [15] is -38.2%; in experiment [9], -0.0369% (inactive); in experiment [11], -7.95% (inactive); in experiment [12], -2.98% (inactive). Also, in experiment [5], the activity change % (negative = inhibition) was -5.09% (inactive).
Turning to `CCC(C)Nc1ccc(NC(C)CC)cc1` (stereo not given), the activation in [2] is -2.74% (inactive).
`COC(=O)C(C)Oc1ccc(Oc2ccc(Cl)cc2Cl)cc1` (stereo not given): the Potency entry in experiment [1], in experiment [3], in experiment [4], in [10] and in [19] was “inactive” throughout. Further, the activation in experiment [2] is -6.35% (inactive); in [13], -5.37% (inactive); in experiment [6], -3.5% (inactive); in [7], -0.397% (inactive); in [8] it was -0.824% (inactive). Besides, the outcome in [14] was inactive. Besides, the max response in [18] was -8.87%; in experiment [20], -16.7% (inactive); in [11] it was -5.74% (inactive); in experiment [12], -4.71% (inactive). In addition, the activity change % (negative = inhibition) in [5] is 8.67% (inactive).
